# Measurements from PubChem BioAssay AID1159580 (chemical genetic matrix, 2015).
# In all, about 5,500 compounds went through this assay and about 2,000 (36%) were called active. Roughly 18% stayed inconclusive and do not appear here. Some of the results follow. Values without a mark were called inactive. Cut-off read from the data, not from the text of the source: active = normalized growth mostly below about 0.91 (no sharp cut-off); inconclusive = no clear call, values can overlap the other calls; inactive = mostly above about 0.92.
# Test: chemical genetic growth profiling, strain panel (AID 1159580);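 note: tested at 20 µM; growth read once vehicle control cultures reached saturation at 30 °C; 1 = growth at the plate median or of vehicle wells; lower values mean less growth of the strain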
# Details: growth OD
# [1] = S. cerevisiae deletion strains, locus YBR229C, strain ROT2, stronger effect = lower value
# [2] = S. cerevisiae deletion strains, locus YCL061C, strain MRC1, stronger effect = lower value
# [3] = S. cerevisiae deletion strains, locus YDL101C, strain DUN1, stronger effect = lower value
# [4] = S. cerevisiae deletion strains, locus YDL134C, strain PPH21, stronger effect = lower value
# [5] = S. cerevisiae deletion strains, locus YDR150W, strain NUM1, stronger effect = lower value
# [6] = S. cerevisiae deletion strains, locus YEL061C, strain CIN8, stronger effect = lower value
# [7] = S. cerevisiae deletion strains, locus YGR078C, strain PAC10, stronger effect = lower value
# [8] = S. cerevisiae deletion strains, locus YHR030C, strain SLT2, stronger effect = lower value
# [9] = S. cerevisiae deletion strains, locus YHR087W, strain rtc3, stronger effect = lower value
# [10] = S. cerevisiae deletion strains, locus YJR043C, strain POL32, stronger effect = lower value
# [11] = S. cerevisiae deletion strains, locus YJR075W, strain HOC1, stronger effect = lower value
# [12] = S. cerevisiae deletion strains, locus YLR039C, strain RIC1, stronger effect = lower value
# [13] = S. cerevisiae deletion strains, locus YLR058C, strain SHM2 (second series), stronger effect = lower value
# [14] = S. cerevisiae deletion strains, locus YLR085C, strain ARP6, stronger effect = lower value
# [15] = S. cerevisiae deletion strains, locus YLR262C, strain YPT6, stronger effect = lower value
# [16] = S. cerevisiae deletion strains, locus YML094W, strain GIM5, stronger effect = lower value
# [17] = S. cerevisiae deletion strains, locus YMR219W, strain ESC1, stronger effect = lower value
# [18] = S. cerevisiae deletion strains, locus YMR263W, strain SAP30, stronger effect = lower value
# [19] = S. cerevisiae deletion strains, locus YNL153C, strain GIM3, stronger effect = lower value
# [20] = S. cerevisiae deletion strains, locus YNL298W, strain CLA4 (second series), stronger effect = lower value
# [21] = S. cerevisiae deletion strains, locus YNL322C, strain KRE1, stronger effect = lower value
# [22] = S. cerevisiae deletion strains, locus YNR030W, strain Alg12, stronger effect = lower value
# [23] = S. cerevisiae deletion strains, locus YPL055C, strain LGE1, stronger effect = lower value
# [24] = S. cerevisiae deletion strains, locus YPL241C, strain CIN2, stronger effect = lower value
# [25] = S. cerevisiae deletion strains, locus YPR135W, strain CTF4, stronger effect = lower value
smiles,measurement,setting,value
Cc1cc(Br)c(OCC(=O)NN)c2c1CCC2,normalized growth,"S. cerevisiae deletion strains, locus YAL013W, strain DEP1, stronger effect = lower value",1
same,normalized growth,[1],1
same,normalized growth,[2],1.01
same,normalized growth,[3],0.995
same,normalized growth,[4],1
same,normalized growth,[5],1.05
same,normalized growth,[6],0.985
same,normalized growth,[7],0.999
same,normalized growth,[8],0.856
same,normalized growth,[9],0.993
same,normalized growth,[10],0.998
same,normalized growth,[11],0.989
same,normalized growth,"S. cerevisiae deletion strains, locus YKL190W, strain CNB1, stronger effect = lower value",0.989
same,normalized growth,[12],0.608 (active)
same,normalized growth,[13],0.999
same,normalized growth,[14],0.947
same,normalized growth,[15],0.584 (active)
same,normalized growth,[16],0.975
same,normalized growth,[17],1
same,normalized growth,[18],0.961
same,normalized growth,[19],1.02
same,normalized growth,[20],0.979
same,normalized growth,[21],0.994
same,normalized growth,[22],0.997
same,normalized growth,[23],0.915
same,normalized growth,[24],1.02
same,normalized growth,[25],0.906
Cc1ccc(OCC(=O)NN)c2c1CCC2,normalized growth,[1],1
same,normalized growth,[2],0.994
same,normalized growth,[3],1.03
same,normalized growth,[4],1.01
same,normalized growth,[5],1.01
same,normalized growth,[6],1.01
same,normalized growth,[7],0.989
same,normalized growth,[8],0.985
same,normalized growth,[9],1.04
same,normalized growth,[10],0.99
same,normalized growth,[11],0.989
same,normalized growth,[12],0.867
same,normalized growth,[13],1.01
same,normalized growth,[14],1.01
same,normalized growth,[15],0.913
same,normalized growth,[16],1.01
same,normalized growth,[17],0.991
same,normalized growth,[18],1.01
same,normalized growth,"S. cerevisiae deletion strains, locus YMR307W, strain GAS1, stronger effect = lower value",0.963
same,normalized growth,[19],1
same,normalized growth,[20],0.989
same,normalized growth,[21],0.997
same,normalized growth,[22],1.01
same,normalized growth,"S. cerevisiae deletion strains, locus YOL006C, strain TOP1, stronger effect = lower value",1.01
same,normalized growth,[23],1.01
same,normalized growth,[24],1.01
same,normalized growth,[25],0.982
same,normalized growth,"S. cerevisiae strains, strain wild type, stronger effect = lower value",1.01
